# From the supplement of paper PMC9135407
# Screen size: about 5,800 compounds; about 620 (11%) showed activity. Many of the other results were omitted from the sample, so actives are more common in it than they were. A number with no mark means an inactive call.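 The calls were made as follows: active = score above a cut-off or among the top three wells of a plate; in these data no inactive exceeds 0.85.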
# System: primary human hepatic stellate cells (donor 1)
# Assay: scaled lipid accumulation score (0 = DMSO-like, 1 = nortriptyline-like); higher = stronger HSC inactivation (lipid re-accumulation), active = hit call of the paper
# Details: 48 h
# Protocol: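 Primary lipid accumulation screen in primary human hepatic stellate cell myofibroblasts (donor 1, passage 8) in 384-well plates. 100 nL of library compound was pin-transferred into 30 µL medium in duplicate, and cells were treated for 48 h. The 'Scaled' score combines distance from plate baseline, toxicity and reproducibility penalties, and is normalised to nortriptyline (positive) and DMSO (negative) controls on each plate. A hit is defined as scaled >0.85 or among the top 3 wells per plate.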
# [1] = library stock concentration: 10 mM
# [2] = library stock concentration: 3.33 mM
# [3] = library stock concentration: 1 mM
smiles,measurement,setting,value
C=CCc1ccc2c(c1)OCO2 [Safrole],scaled lipid accumulation score,[1],0.109
O=[N+]([O-])/C=C/c1ccc2c(c1)OCO2,scaled lipid accumulation score,[1],0.967 (active)
O=[N+]([O-])/C=C/c1ccc2c(c1)OCO2 [Syk Inhibitor III],scaled lipid accumulation score,[2],0.609
c1cc2c(cc1[C@H]1OC[C@H]3[C@@H]1CO[C@@H]3c1ccc3c(c1)OCO3)OCO2 [Sesamin],scaled lipid accumulation score,[2],≤ 0
same,scaled lipid accumulation score,[1],≤ 0
O=[N+]([O-])C=Cc1ccc2c(c1)OCO2,scaled lipid accumulation score,[2],1.44 (active)
same,scaled lipid accumulation score,[1],0.901 (active)
O=C(Oc1ccc([N+](=O)[O-])cc1)N1CCC(C(O)(c2ccc3c(c2)OCO3)c2ccc3c(c2)OCO3)CC1,scaled lipid accumulation score,[2],≤ 0
same,scaled lipid accumulation score,[1],≤ -0.001
C=C1C/C(=C/C)C(=O)O[C@@H]2CCN3CC=C(COC(=O)[C@]1(C)O)[C@H]23 [Seneciphylline],scaled lipid accumulation score,,≤ 0
CCCCC/C=C\C/C=C\C/C=C\C/C=C\CCCC(=O)NOCCO [oxy-Arachidonoyl Ethanolamide],scaled lipid accumulation score,[3],0.014
C[C@H](N)C(=O)N[C@@H](C)C(=O)N[C@@H](Cc1ccccc1)C(=O)CCl,scaled lipid accumulation score,library stock concentration: 14.7 mM,0.708
CCCCCCCCCCCCCC(=O)O[C@@H]1[C@@H](C)[C@@]2(O)[C@@H](C=C(CO)C[C@]3(O)C(=O)C(C)=C[C@@H]23)[C@@H]2C(C)(C)[C@]12OC(C)=O [Phorbol 12-myristate 13-acetate] [listing 1 of 2 here],scaled lipid accumulation score,library stock concentration: 8.1 mM,0.934 (active)
CCCCCCCCCCCCCC(=O)O[C@@H]1[C@@H](C)[C@@]2(O)[C@@H](C=C(CO)C[C@]3(O)C(=O)C(C)=C[C@@H]23)[C@@H]2C(C)(C)[C@]12OC(C)=O [Phorbol 12-myristate 13-acetate] [listing 2 of 2 here],scaled lipid accumulation score,[1],≤ 0
CC(=O)O[C@@]12C[C@@H](C)[C@@]3(O)[C@@H](C=C(CO)C[C@]4(O)C(=O)C(C)=C[C@@H]34)[C@@H]1C2(C)C [Prostratin],scaled lipid accumulation score,[3],0.583 (active)
CC(=O)O[C@@H]1CC[C@@]2(C)[C@@H](CC[C@@H]3[C@@H]2CC[C@]2(C)C(=O)CC[C@@H]32)C1 [Androsterone acetate],scaled lipid accumulation score,[1],≤ -0.027
C=CCN1CC[C@]23c4c5ccc(O)c4O[C@H]2/C(=N/N=C2\CC[C@@]4(O)[C@H]6Cc7ccc(O)c8c7[C@@]4(CCN6CC=C)[C@H]2O8)CC[C@@]3(O)[C@H]1C5 [Naloxonazine 2HCl],scaled lipid accumulation score,library stock concentration: 3.1 mM,0.144
N[C@@H]1C[C@H]1c1ccccc1.N[C@H]1C[C@@H]1c1ccccc1 [Tranylcypromine],scaled lipid accumulation score,library stock concentration: 80 uM,≤ 0
same,scaled lipid accumulation score,library stock concentration: 400 uM,≤ 0
same,scaled lipid accumulation score,library stock concentration: 2 mM,≤ 0
same,scaled lipid accumulation score,[1],≤ 0
same,scaled lipid accumulation score,library stock concentration: 15 mM,≤ -0.003
N[C@@H]1C[C@H]1c1ccccc1.N[C@H]1C[C@@H]1c1ccccc1 [Tranylcypromine sulfate],scaled lipid accumulation score,library stock concentration: 8.6 mM,≤ 0
same,scaled lipid accumulation score,[1],≤ 0
